The record followed here is PubChem BioAssay.

Active and inactive are the calls of the source.

Experiment [1] in a line: small molecules captured by biotinylated probe aFSTL3 – biochemical, small-molecule microarray, fluorescence 635/667, stem cell growth factor project, primary screen (AID 1064).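 Note: measures binding of the biotinylated anti-FSTL3 antibody to printed compounds.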 To be noted: higher = more signal.
Experiment [2] can be described thus: binders from COS7 lysate, DM2A8 probe, primary screen, torsin A project, cell lysate, small-molecule microarray, fluorescence 635/667 (AID 1065). To be noted: higher = more signal, COS7 lysate expressing mutant human TOR1A.
Experiment [3] can be described thus: small molecules captured by biotinylated probe aFGF2 – biochemical, small-molecule microarray, fluorescence 635/667, stem cell growth factor project, primary screen (AID 1067).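 Note: measures binding of biotinylated aFGF2 protein to printed compounds on slides; z-score merges feature fluorescence and signal-to-noise across triplicate slides.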 The settings on record: higher = more signal.
The nature of experiment [4]: small molecules captured by biotinylated probe aFGF10 – biochemical, small-molecule microarray, fluorescence 635/667, stem cell growth factor project, primary screen (AID 1071).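 Note: score merges 667 nm spot intensity and signal to noise from triplicate slides.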 To be noted: higher = more signal.
Experiment [5] concerns the target Neurogenic locus notch homolog protein 2 (Homo sapiens) (UniProt Q04721). Kind of experiment: small molecules binding Notch2 protein – biochemical, small-molecule microarray, 635 nm fluorescence, stem cell growth factors, primary screen (AID 1073). The settings on record: higher = more signal.
Experiment [6] addresses Pro-neuregulin-1, membrane-bound isoform (Homo sapiens) (UniProt Q02297). Briefly: small molecules binding neuregulin-1 protein – biochemical, small-molecule microarray, fluorescence 635/667, psychiatric disease protein project, primary screen (AID 1075).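 Note: score combines 667 nm spot fluorescence with signal to noise.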 To be noted: NRG1 binding, 635 nm fluorescence, higher = more signal.
In experiment [7] the test system is Neuregulin-1 EGF-like domain. Kind of experiment: small molecules binding NRG1 EGF domain – biochemical, small-molecule microarray, 635 nm fluorescence, primary screen (AID 1081).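 Note: binding of the protein to compounds printed on small-molecule microarray slides.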 To be noted: higher = more signal.
Experiment [8] can be described thus: FRG1 expression reporter modulators in myotubes – cell-based, C2C12 myotubes, firefly/Renilla luciferase, luminescence, FRG1 inhibition for FSHD, primary screen (AID 1084). To be noted: FRG1 promoter luciferase, higher = more signal, called active from +8 up or from −8 down.
Experiment [9] is described as follows: small molecules captured by biotinylated probe aFST – biochemical, small-molecule microarray, fluorescence 635/667, stem cell growth factor project, primary screen (AID 1086).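 Note: score merges 667 nm fluorescence with signal-to-noise of each printed compound spot.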 The settings on record: higher = more signal.
A short description of experiment [10]: binders of probe aHhip on microarray, primary screen, stem cell growth factor project, biochemical, small-molecule microarray, fluorescence 635/667 (AID 1087).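 Note: score merges spot fluorescence at 667nm with spot signal to noise ratio.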 The settings on record: higher = more signal.

Neurogenic locus notch homolog protein 2 (Homo sapiens), sequence (Q04721 whole entry, looked up, canonical isoform): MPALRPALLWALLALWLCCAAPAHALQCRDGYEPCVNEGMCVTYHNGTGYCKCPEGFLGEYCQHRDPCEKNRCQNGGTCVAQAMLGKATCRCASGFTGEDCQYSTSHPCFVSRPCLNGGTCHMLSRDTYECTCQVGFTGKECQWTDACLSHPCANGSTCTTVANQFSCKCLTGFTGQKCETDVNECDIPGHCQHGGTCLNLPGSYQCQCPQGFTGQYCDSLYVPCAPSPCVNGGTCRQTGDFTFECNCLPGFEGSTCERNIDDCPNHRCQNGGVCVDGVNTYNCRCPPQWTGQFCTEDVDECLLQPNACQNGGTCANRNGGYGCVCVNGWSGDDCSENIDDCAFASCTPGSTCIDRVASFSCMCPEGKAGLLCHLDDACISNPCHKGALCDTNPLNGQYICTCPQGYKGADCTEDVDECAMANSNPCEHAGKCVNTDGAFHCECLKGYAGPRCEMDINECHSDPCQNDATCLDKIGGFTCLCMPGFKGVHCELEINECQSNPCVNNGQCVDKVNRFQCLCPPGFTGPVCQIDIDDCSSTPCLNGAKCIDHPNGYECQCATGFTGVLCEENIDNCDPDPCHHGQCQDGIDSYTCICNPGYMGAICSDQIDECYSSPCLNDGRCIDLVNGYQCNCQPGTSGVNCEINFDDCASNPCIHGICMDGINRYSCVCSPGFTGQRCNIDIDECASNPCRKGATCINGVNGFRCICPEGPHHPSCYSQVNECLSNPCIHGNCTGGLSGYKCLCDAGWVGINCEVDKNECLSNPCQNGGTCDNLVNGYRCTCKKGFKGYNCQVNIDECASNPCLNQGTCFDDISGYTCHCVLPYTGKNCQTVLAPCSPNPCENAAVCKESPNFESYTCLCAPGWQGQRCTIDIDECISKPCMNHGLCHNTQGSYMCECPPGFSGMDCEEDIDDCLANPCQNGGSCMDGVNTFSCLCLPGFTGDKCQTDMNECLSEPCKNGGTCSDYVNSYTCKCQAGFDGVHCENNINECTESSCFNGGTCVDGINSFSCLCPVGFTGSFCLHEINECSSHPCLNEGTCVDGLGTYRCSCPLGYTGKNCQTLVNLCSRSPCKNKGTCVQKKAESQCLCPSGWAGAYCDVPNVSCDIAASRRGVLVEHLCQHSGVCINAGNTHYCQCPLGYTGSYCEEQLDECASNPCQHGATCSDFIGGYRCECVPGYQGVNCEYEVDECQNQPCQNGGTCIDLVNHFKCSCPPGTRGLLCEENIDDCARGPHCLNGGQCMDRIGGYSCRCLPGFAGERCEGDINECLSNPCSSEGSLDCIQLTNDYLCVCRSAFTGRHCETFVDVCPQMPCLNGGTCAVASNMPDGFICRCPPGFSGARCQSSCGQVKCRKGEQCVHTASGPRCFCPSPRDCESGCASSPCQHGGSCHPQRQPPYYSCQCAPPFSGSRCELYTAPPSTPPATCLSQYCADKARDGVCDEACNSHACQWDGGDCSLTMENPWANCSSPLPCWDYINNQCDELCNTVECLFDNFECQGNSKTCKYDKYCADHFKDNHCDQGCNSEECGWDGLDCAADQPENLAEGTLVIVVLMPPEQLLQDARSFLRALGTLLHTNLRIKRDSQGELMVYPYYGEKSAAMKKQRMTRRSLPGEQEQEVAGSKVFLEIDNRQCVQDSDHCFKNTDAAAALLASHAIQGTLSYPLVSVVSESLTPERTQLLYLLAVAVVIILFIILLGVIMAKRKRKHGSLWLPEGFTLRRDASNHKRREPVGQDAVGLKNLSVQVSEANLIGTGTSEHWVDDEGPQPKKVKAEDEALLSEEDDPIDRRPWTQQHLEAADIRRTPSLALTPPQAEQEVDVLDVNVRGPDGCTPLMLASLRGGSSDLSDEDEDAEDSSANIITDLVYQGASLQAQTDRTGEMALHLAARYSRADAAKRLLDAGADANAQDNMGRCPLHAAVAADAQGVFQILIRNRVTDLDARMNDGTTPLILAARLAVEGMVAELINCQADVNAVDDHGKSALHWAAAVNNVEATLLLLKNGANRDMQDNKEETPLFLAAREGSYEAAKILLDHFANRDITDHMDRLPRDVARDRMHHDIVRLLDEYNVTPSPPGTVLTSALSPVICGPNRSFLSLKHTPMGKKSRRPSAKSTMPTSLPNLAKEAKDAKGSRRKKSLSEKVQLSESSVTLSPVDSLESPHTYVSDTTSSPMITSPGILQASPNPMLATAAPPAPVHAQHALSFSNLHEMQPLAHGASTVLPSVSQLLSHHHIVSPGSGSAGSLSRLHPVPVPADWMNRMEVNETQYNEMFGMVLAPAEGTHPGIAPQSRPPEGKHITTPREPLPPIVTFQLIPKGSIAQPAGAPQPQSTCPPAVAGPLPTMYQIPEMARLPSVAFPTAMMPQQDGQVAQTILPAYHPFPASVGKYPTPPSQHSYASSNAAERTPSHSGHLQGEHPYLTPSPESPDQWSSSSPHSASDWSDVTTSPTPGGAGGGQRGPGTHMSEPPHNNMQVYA
Pro-neuregulin-1, membrane-bound isoform (Homo sapiens), sequence (Q02297 whole entry, looked up, the tested form may be a part, canonical isoform): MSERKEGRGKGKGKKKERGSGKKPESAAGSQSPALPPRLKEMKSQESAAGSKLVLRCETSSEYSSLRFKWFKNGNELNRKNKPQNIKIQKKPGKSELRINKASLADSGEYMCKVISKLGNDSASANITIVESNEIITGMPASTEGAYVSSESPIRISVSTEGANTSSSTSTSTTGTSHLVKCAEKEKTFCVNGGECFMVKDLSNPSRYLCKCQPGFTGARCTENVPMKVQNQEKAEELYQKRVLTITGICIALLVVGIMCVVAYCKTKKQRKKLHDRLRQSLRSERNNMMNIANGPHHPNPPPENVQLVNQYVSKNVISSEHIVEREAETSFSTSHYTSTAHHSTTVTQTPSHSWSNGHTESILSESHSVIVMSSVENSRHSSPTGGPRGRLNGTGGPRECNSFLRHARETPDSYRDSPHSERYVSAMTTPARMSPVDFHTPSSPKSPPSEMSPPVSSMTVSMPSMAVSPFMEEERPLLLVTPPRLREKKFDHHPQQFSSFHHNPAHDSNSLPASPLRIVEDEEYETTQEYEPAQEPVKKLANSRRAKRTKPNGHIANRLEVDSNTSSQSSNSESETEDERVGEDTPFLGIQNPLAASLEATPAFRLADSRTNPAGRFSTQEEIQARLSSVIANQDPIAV

For `CO[C@@H]1COC(=O)CC=C[C@H](C)[C@H](OC)COC(=O)[C@H](C)NC(=O)CC=C[C@H]1C`, the composite z-score in experiment [1] is -0.729; in [2] it was 1.42; in experiment [3] it was -0.132; in experiment [4] it was -0.267; in [5], -0.316; in [6], -0.63. The composite z-score in [7] is 0.347; in [9], 0.0458; in experiment [10] it was -0.0491. Moreover, in experiment [8], the z-score was -0.175 (inactive).

On to `CO[C@@H]1COC(=O)CC=C[C@@H](C)[C@@H]2C=C[C@H](O)[C@@H](COC(=O)CC=C[C@H]1C)O2`, for which the composite z-score in experiment [1] is -0.304; in [2] it was 1.7; in experiment [3], -0.192; in [4], -0.14; in experiment [5], -0.703; in [6], -0.421. Besides, the composite z-score in experiment [7] was 0.824; in experiment [9] it was -0.245; in experiment [10], 0.0714. The z-score in [8] is -0.715 (inactive).

As to `Cc1ccc(S(=O)(=O)NC(CCc2ccccc2)CC(=O)C(C)(C)C)cc1` (stereo not given), the composite z-score was -0.651 in experiment [1]; 0.339 in experiment [2]; -0.228 in experiment [3]; 0.711 in experiment [4]; 0.747 in experiment [5]; 0.132 in experiment [6]. Moreover, the composite z-score in experiment [7] is 0.459; in experiment [9] it was 0.195; in experiment [10] it was -0.261. Further, the z-score in experiment [8] is -3.04 (inactive).

With `COC(=O)[C@H]1[C@@H](O)[C@@]2(O)c3ccccc3O[C@@]2(c2ccccc2)[C@@H]1c1ccccc1`, the composite z-score in experiment [1] was 1.08; in experiment [2], 0.177; in experiment [3], -0.114; in experiment [4] it was 0.269; in experiment [5], 0.254; in experiment [6], -0.68. Also, the results for the composite z-score in [7], in experiment [9] and in experiment [10] were 0.768, 0.0643 and -0.301, respectively. Further, the z-score in experiment [8] was -0.886 (inactive).

`O=c1n(Cc2cc3c(cc2Cl)OCO3)c(=O)n2n1CC[C@@H]1C(=NOC[C@@H](O)COCc3ccco3)[C@H]3O[C@H]3[C@@H](O)[C@@H]12`: the composite z-score in experiment [1] is -0.247; in experiment [2], 0.28; in [3], -0.0878; in [4] it was 0.217; in experiment [5], 0.169; in [6], -0.112. In addition, the composite z-score is 0.0421 in experiment [7], -0.142 in experiment [9] and 0.0398 in experiment [10]. For the same compound, the z-score in [8] was 0.0388 (inactive).

With `O=C1C[C@@H](O)[C@@H](O)[C@@H]2[C@@H]3C(=O)N(C[C@@H]4CCCO4)C(=O)[C@@H]3CC[C@@H]12`, the composite z-score in experiment [1] is -0.58; in [2] it was 0.203; in [3], -0.0329; in experiment [4], 0.58; in experiment [5], 0.686; in [6], 0.123. Moreover, the composite z-score in [7] turned out to be 0.459; in experiment [9], 0.817; in [10], 0.21. For the same compound, the z-score in experiment [8] was -1.13 (inactive).

With `CCc1cc2c(nc1CC)CCN(CCC(C)=NO[C@H](C)c1cn([C@@H]3COC[C@H]3O)nn1)C2`, the composite z-score in experiment [1] is -0.141; in [2], -0.0699; in experiment [3], -0.0015; in experiment [4] it was 0.0444; in experiment [5], 0.199; in experiment [6] it was -0.174. Also, the results for the composite z-score in experiment [7], in experiment [9] and in [10] were -0.365, 0.224 and -0.0994, respectively. Further, the z-score in experiment [8] is -0.0345 (inactive).

Regarding `CCCCC#C[C@@H]1C=C[C@H](Oc2ccc(C(=O)OC)cc2)[C@@H](COC(=O)OCC)O1`, the composite z-score is -0.367 in [1]; 0.956 in experiment [2]; -0.0874 in experiment [3]; 0.495 in [4]; 0.65 in experiment [5]; 0.338 in experiment [6]. For the same compound, the composite z-score in experiment [7] amounted to 0.733; in [9], 0.153; in [10] it was 0.178. The z-score in experiment [8] is -2.03 (inactive).

`CCCCC#C[C@@H]1C=C[C@H](Oc2cc(OC)c(OC)c(OC)c2)[C@@H](COC(=O)OCC)O1`: the composite z-score in experiment [1] is -0.682; in experiment [2], -0.0561; in experiment [3], -0.116; in experiment [4], -0.0152; in [5] it was -0.526; in experiment [6], -0.158. Further, the composite z-score in [7] was -0.365; in experiment [9] it was -0.311; in experiment [10], 0.141. The z-score in [8] is -0.214 (inactive).

With `CO[C@H](C1CCCCC1)[C@H](C)C=CCC(=O)OCCCc1ccccc1`, the composite z-score in [1] is -0.13; in experiment [2], 0.216; in experiment [3], -0.155; in [4] it was -0.104; in experiment [5], -0.163; in experiment [6], -0.137. Further, the values for the composite z-score in [7], in [9] and in experiment [10] were -0.647, -0.175 and -0.145, respectively. Further, the z-score in [8] is 0.567 (inactive).

For the compound `CC(CCN1CCCCc2nc(C)c(C)cc21)=NO[C@H](C)c1cn([C@H](CO)Cc2ccccc2)nn1`, the composite z-score in experiment [1] is -0.476; in [2] it was 0.736; in [3], -0.0894; in experiment [4] it was 0.205; in [5], -0.248; in experiment [6], -0.0339. The composite z-score in experiment [7] was 0.362; in [9], 0.627; in experiment [10] it was -0.0237. Moreover, in experiment [8], the z-score is 2.09 (inactive).

Take `CCOC(=O)[C@H](Cc1ccccc1)NC(=O)CCC1CC(OC(=O)NCCc2ccc(F)cc2)CC2(CCCC(COC(=O)NCC3CCCCC3)O2)O1` (stereo not given in full): the composite z-score was -0.509 in [1]; 0.574 in experiment [2]; -0.0425 in [3]; 0.582 in [4]; 1.42 in experiment [5]; 0.513 in experiment [6]. In addition, the composite z-score was 1.1 in experiment [7], 0.676 in experiment [9] and -0.302 in experiment [10]. In addition, the z-score in experiment [8] was -0.692 (inactive).

With `CC(C)CON=C1C[C@@H](O)[C@@H](O)[C@@H]2[C@@H]3C(=O)N(Cc4ccc5c(c4)OCO5)C(=O)[C@@H]3CC[C@H]12`, the composite z-score in experiment [1] was -0.504; in [2], -0.111; in experiment [3] it was -0.149; in experiment [4], 0.715; in [5], 0.392; in [6] it was 1.01. Also, the composite z-score was 1 in experiment [7], 0.0313 in experiment [9] and -0.0645 in [10]. For the same compound, the z-score in [8] was -0.261 (inactive).
